# Source: PubChem BioAssay AID1030 (National Center for Advancing Translational Sciences (NCATS), 2008)
# Where “and” joins values, the source holds several entries; their conditions need not be identical. Identical values can stand only once. In all, about 220,000 compounds went through this assay and about 16,000 (7.3%) were called active. Entries that show only a call come without a potency. Inconclusive results (about 25%) are left out. This is one part of a sample in which actives are shown more often than they occur. Calls follow the shape of the dose curve; as a rule, active = well fitted inhibition curve with a large enough effect (not every such curve was filed as active); inconclusive = small, poorly fitted or top-dose-only effect, or another doubt; inactive = no such curve, though single readings can be large or run the other way. More than one record can exist for a structure, and the calls need not agree.
# Target: Aldehyde dehydrogenase 1A1 (Homo sapiens) (UniProt P00352)
# Sequence (P00352 whole entry, looked up): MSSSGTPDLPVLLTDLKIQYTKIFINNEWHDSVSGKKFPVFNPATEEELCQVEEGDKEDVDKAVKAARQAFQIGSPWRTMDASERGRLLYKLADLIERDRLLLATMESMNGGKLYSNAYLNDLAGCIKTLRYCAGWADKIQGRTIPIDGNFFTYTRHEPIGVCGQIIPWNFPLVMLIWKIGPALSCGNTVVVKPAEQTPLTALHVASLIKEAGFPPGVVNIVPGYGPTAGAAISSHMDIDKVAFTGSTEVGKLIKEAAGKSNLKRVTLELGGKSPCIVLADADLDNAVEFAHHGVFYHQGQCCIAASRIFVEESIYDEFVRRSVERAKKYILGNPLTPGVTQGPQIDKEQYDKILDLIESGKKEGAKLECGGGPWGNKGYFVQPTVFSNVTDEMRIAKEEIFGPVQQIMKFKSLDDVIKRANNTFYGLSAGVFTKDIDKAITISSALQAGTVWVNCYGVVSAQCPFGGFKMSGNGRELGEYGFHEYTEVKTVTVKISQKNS
# Assay: qHTS Assay for Inhibitors of Aldehyde Dehydrogenase 1 (ALDH1A1)
# Conditions: Purified ALDH1A1, NADH fluorescence, propionaldehyde substrate; series mostly up to 75.3 µM
# Potency is read from the fitted curve at half-maximal effect.
SMILES,Potency,"activity, negative = inhibition"
N#CC(C#N)=Cc1cc(O)c(O)c([N+](=O)[O-])c1,inactive and 20 µM (active),–
Cc1ccc(-n2c(-c3ccc([N+](=O)[O-])cc3)nc3ccccc3c2=O)cc1,7.51 µM (active),–
c1csc(CN2CC3(CCNCC3)C2)n1,inactive,–
CCOP(=O)(OCC)C(NC(=O)c1ccc(C)cc1)C(Cl)(Cl)Cl (stereo not drawn),inactive,–
CC[N+](CC)(CC)CCCCCCCCCC[N+](CC)(CC)CC,inactive,–
O=C(Nc1cccc(OC(=O)N2CCCCC2)c1)N1CCOCC1,inactive,–
c1ccc2sc(N3CCNCC3)nc2c1,inactive,–
N#CCCCl,inactive,–
C=CCN1C(=O)C2(C(C(=O)OCC)=C(N)Oc3c2c(=O)oc2ccccc32)c2ccccc21 (stereo not drawn),0.398 µM (active),–
ClC(Cl)(Cl)c1ccccc1,inactive,–
CC(C)c1ccc(O)c(CN2CCN(c3ccccc3)CC2)c1,2 µM (active),–
O=Cc1cn(Cc2ccc(F)cc2Cl)c2ccccc12,3.16 µM (active),–
CCN1CCN(C(=O)Cc2coc3cc(C)cc(C)c23)CC1,inactive,–
CNC(C)[C@@H](O)c1ccccc1 (stereo partly drawn),inactive,–
CS(=N)(=O)CC[C@H](N)P(=O)(O)O (stereo partly drawn),–,4.42% [at 13.5 µM] (inactive)
CC1=C(C(=O)Nc2ccccc2)SCCO1,inactive,–
CC[C@H]1CN2CCc3cc(OC)c(OC)cc3[C@@H]2C[C@@H]1C[C@H]1NCCc2cc(OC)c(OC)cc21,inactive,–
C[C@]12CC[C@@H]3C(=CCc4cc(O)ccc43)[C@@H]1CCC2=O,0.501 µM (active),–
COc1ccccc1-c1[se]c2ccccc2c1I,inactive,–
c1ccc2c(c1)[I+]c1ccccc1-2,inactive,–
c1ccc(CCCCN2CCC(c3ccccc3)CC2)cc1,inactive,–
COc1cc2c(cc1OC)[C@@H]1C(=O)c3ccc(O)c(CC=C(C)C)c3OC1CO2 (stereo partly drawn),inactive,–
CCCCC#N,inactive,–

SMILES,Potency,"activity, negative = inhibition"
COc1ccccc1N=Nc1c(O)[nH]c(=S)[nH]c1=O,inactive,–
Cc1cccc(-n2c(O)c(/C=N/N3CCOCC3)c(=O)[nH]c2=S)c1,inactive,–
CCCCCCCCc1[se]c2ccccc2c1Br,inactive,–
CCOc1ccc(CN(CCCl)CCCl)cc1C(=O)OC,inactive,–
COc1ccc(C(=O)CC2C(=O)N(C)C(=O)N(C)C2=O)cc1,17.8 µM (active),–
NCCc1ccc(S(=O)(=O)F)cc1,inactive,–
COc1ccc(CN2CCN(c3ccccc3F)CC2)c(OC)c1,inactive,–
CC(C)CCC1(CCN)C(=O)NC(=O)NC1=O,–,0.154% [at 13.5 µM] (inactive)
COc1ccc(-c2nn(CCC#N)cc2C(=O)O)cc1,inactive,–
COc1ccccc1-n1c(O)c(C=NC2CC2)c(=O)[nH]c1=O,inactive,–
O=C(CN1CCCCC1)Nc1ccc(Br)cc1C(=O)c1ccccc1Cl,inactive,–
O=C(Nc1cccc2ccccc12)N1CCC2(CC1)OCCO2,inactive,–
Cn1c(O)c(C=NCCCC(=O)O)c(=O)n(C)c1=O,inactive,–
Nc1ccc(C(=O)N/N=C2/CN3CCC2CC3)cc1,inactive,–
CNC(=S)N/N=C1\C2CN3CCN(C2)CC1(c1ccccc1)C3,inactive,–
CC(C)(O)/C=C\C(=O)[C@](C)(O)[C@H]1[C@H](O)C[C@]2(C)[C@@H]3CC=C4[C@@H](C=C(O)C(=O)C4(C)C)[C@]3(C)C(=O)C[C@@]12C,–,8.67% [at 13.5 µM] (inactive)
Cc1cccc2c3c(ccc12)C1=C(C(=O)C3=O)C(C)CO1 (stereo not drawn),17.8 µM (active),–
Cc1ccc2c(c1)=C/C(=C\c1c(O)[nH]c(=O)[nH]c1=O)C(=O)N=2,1.58 µM (active),–
CCOP(=O)(OCC)C(NC(=O)c1ccc(OC)cc1)C(Cl)(Cl)Cl (stereo not drawn),inactive,–
Cc1ncsc1CCCl,inactive,–
c1ccc2sc(SNC3CCCCC3)nc2c1,0.794 µM (active),–
COc1ccc(C2=NOC(COC(=O)c3ccc4ccccc4n3)C2)cc1 (stereo not drawn),5.62 µM (active),–
CCCCCCN=C(CC)c1c(O)n(CCCC)c(=O)[nH]c1=O,inactive,–

SMILES,Potency,"activity, negative = inhibition"
COc1ccc(CCn2c(O)c(C=NCCCn3ccnc3)c(=O)[nH]c2=O)cc1OC,inactive,–
COC(=O)c1ccc2[se]c(CC3CCCCC3)c(I)c2c1,inactive,–
Cc1ccc(S(=O)(=O)O[C@H]2CN3CCC2CC3)cc1,–,4.24% [at 13.5 µM] (inactive)
Fc1ccc(N2CCN(Cc3ccc4c(c3)OCO4)CC2)cc1,inactive,–
CCOC(=O)c1ncn2c1[C@@H]1CCCN1C(=O)c1cc(OC)ccc1-2,inactive,–
CCN1CCN(c2ccc([N+](=O)[O-])cc2C#N)CC1,inactive,–
CC1(C)C(c2ccccc2)=NC(c2cccnc2)=[N+]1[O-],inactive,–
C[N+]1(C)CCOC(O)(c2ccc(-c3ccc(C4(O)C[N+](C)(C)CCO4)cc3)cc2)C1 (stereo not drawn),inactive and 14.1 µM (active),–
CCOCCc1c(O)[nH]c(=S)[nH]c1=O,inactive,–
COc1ccc(C2Oc3c(I)c(OC)cc(OC)c3CC2O)cc1OC (stereo not drawn),inactive,–
CN(C)/C=C(\C=[N+](C)C)c1[nH]ncc1[N+](=O)[O-],inactive,–
CN[C@@H]1C[C@H]2O[C@@](C)([C@@H]1OC)n1c3ccccc3c3c4c(c5c6ccccc6n2c5c31)C(=O)NC4,–,-5.83% [at 13.5 µM] (inactive)
O=c1c2ccccc2nc(-c2ccc(Cl)cc2Cl)n1-c1ccncc1,inactive,–
Clc1ccc2nc3c(c(-c4ccccc4)c2c1)CNCC3,inactive,–
O=C1N=c2ccccc2=C/C1=C\c1c(O)[nH]c(=S)[nH]c1=O,2.51 µM (active),–
Cc1noc(C)c1CSc1nc2cc(S(=O)(=O)N3CCOCC3)ccc2o1,3.55 µM (active),–
C=CCN(CC=C)C(=O)Nc1ccc(OCC)cc1,inactive,–
Cc1cccc2c(CCN)c[nH]c12,inactive,–
NC(=O)Nc1cccc(C(F)(F)F)c1,inactive,–
COc1ccc2c3c1OC1CC(O)C=C[C@@]31CCN(C)C2 (stereo partly drawn),inactive,–
CC(=O)Nc1ccccc1C(=O)OCC(=O)c1cccc2ccccc12,inactive,–
CN(C)C(=O)NC(O)C(Cl)(Cl)Cl (stereo not drawn),inactive,–
